For one sequence, binding signal results are on record in publication PMC7862700, “An all-to-all approach to the identification of sequence-specific readers for epigenetic DNA modifications on cytosine”.

Common to all, as to test: DAPPL (digital affinity profiling via proximity ligation, sequencing); 10 mM Tris-HCl pH 7.5, 50 mM NaCl, 1 mM DTT, 4% glycerol, room temperature, 30 min; GST-TFs on glutathione beads, 16-mer random dsDNA library, 0.1% formaldehyde crosslink after washing; high values mean tight binding
One assay has as its target T1, FEV (Homo sapiens, UniProt Q99581 1-238).
T1 sequence: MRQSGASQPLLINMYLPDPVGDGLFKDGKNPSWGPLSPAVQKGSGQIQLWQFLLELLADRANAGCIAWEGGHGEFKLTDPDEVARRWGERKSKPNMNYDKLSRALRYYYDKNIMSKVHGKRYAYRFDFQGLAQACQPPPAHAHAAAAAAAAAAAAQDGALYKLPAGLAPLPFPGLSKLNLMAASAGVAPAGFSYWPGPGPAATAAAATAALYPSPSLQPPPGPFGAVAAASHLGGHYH
The note with it: protein: recombinant; tags: N-terminal GST; dsDNA, one strand shown. Put shortly: (§1)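 Binding signal is each hexamer's read frequency for a factor divided by its frequency in the tag-only sample. The factors were GST-fused human transcription factors from yeast, captured on glutathione beads, DNA-barcoded and pooled with that sample. Pools were incubated with 200 nmole of a random double-stranded 16-mer DNA library in Tris/NaCl/DTT/glycerol buffer at room temperature for 30 min, then washed, crosslinked with 0.1% formaldehyde, proximity-ligated with BsaI/T4 ligase (1 h, 37 °C), PCR-amplified and sequenced on an Illumina NextSeq500.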

The next assay concerns the target ETV5 (Homo sapiens, UniProt P41161 1-510). As to conditions: protein: recombinant; tags: N-terminal GST; dsDNA, one strand shown. Put shortly: as §1
The next assay deals with HSF1 (Homo sapiens, UniProt Q00613 1-529). As to conditions: protein: recombinant; tags: N-terminal GST; chain copies: 3; dsDNA, one strand shown. The method, boiled down:
as §1

The target of a further assay is T2, SPIC (Homo sapiens, UniProt Q8N5J4 1-248).
T2 sequence: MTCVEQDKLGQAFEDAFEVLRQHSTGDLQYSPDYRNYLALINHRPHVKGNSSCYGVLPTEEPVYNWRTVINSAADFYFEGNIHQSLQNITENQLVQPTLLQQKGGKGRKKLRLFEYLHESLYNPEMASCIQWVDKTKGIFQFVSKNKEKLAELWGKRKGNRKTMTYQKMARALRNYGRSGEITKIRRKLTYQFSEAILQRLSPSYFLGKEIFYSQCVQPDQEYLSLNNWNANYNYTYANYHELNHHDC
The note with it: protein: recombinant; tags: N-terminal GST; dsDNA, one strand shown. Put shortly:
as §1

A further assay deals with ELF4 (Homo sapiens, UniProt Q99607 1-663). The note with it: protein: recombinant; tags: N-terminal GST; dsDNA, one strand shown. Put shortly: as §1
ELF4, sequence (Q99607 whole entry): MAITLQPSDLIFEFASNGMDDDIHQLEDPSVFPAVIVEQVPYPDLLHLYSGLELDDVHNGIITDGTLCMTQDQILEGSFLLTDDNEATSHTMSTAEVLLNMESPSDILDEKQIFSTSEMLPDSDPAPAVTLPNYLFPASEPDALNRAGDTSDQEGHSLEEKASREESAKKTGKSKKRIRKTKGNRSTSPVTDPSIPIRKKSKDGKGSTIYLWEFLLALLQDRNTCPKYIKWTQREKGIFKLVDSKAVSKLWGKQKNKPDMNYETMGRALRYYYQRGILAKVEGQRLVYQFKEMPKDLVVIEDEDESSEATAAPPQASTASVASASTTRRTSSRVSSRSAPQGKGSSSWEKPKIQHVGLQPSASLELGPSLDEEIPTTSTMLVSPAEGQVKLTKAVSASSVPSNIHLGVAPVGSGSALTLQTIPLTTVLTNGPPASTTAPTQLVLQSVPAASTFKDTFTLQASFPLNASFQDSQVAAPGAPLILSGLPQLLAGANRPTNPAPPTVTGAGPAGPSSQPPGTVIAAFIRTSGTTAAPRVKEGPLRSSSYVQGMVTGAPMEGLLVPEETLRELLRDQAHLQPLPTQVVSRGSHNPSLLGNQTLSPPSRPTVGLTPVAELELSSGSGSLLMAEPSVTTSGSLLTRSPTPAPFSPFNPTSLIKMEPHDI
In another assay the target is T3, ELK4 (Homo sapiens, UniProt P28324-2 1-405).
T3 sequence: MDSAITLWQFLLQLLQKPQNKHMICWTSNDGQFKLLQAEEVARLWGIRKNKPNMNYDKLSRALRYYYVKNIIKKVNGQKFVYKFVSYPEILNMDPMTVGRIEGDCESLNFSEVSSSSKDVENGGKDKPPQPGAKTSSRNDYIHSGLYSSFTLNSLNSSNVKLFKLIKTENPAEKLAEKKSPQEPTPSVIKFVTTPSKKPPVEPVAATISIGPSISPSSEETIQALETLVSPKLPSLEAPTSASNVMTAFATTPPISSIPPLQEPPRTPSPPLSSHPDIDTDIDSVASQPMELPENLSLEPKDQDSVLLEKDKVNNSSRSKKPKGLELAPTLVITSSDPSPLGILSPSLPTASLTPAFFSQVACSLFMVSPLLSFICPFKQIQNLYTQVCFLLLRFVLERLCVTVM
The note with it: protein: recombinant; tags: N-terminal GST; dsDNA, one strand shown. Put shortly:
as §1

A further assay addresses T4, ETV2 (Homo sapiens, UniProt O00321 1-342).
T4 sequence: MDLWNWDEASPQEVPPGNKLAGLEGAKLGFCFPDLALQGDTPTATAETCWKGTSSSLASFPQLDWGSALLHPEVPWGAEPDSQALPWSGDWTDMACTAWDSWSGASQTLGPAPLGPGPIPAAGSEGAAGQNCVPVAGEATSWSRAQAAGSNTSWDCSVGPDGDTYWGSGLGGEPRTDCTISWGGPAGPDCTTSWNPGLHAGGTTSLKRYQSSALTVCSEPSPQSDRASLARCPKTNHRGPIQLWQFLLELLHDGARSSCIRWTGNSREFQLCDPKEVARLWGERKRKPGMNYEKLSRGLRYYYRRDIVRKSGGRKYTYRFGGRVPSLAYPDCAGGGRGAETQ
The note with it: protein: recombinant; tags: N-terminal GST; dsDNA, one strand shown. Put shortly:
as §1

In a further assay the target is T5, ELF3 (Homo sapiens, UniProt P78545 1-371).
T5 sequence: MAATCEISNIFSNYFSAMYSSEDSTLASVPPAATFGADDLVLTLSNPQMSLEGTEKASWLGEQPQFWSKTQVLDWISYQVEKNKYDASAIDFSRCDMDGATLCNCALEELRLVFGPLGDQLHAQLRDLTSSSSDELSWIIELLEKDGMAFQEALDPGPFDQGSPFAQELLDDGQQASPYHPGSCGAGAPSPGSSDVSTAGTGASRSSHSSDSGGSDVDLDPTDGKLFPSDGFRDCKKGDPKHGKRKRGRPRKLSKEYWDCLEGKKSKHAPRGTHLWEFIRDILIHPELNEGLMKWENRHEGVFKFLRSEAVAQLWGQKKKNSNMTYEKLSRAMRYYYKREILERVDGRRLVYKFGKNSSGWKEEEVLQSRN
The note with it: protein: recombinant; tags: N-terminal GST; dsDNA, one strand shown. Put shortly:
as §1

The target of another assay is CRX (Homo sapiens, UniProt O43186 1-299). The note with it: protein: recombinant; tags: N-terminal GST; dsDNA, one strand shown. The method, boiled down: as §1
CRX, sequence (O43186 whole entry): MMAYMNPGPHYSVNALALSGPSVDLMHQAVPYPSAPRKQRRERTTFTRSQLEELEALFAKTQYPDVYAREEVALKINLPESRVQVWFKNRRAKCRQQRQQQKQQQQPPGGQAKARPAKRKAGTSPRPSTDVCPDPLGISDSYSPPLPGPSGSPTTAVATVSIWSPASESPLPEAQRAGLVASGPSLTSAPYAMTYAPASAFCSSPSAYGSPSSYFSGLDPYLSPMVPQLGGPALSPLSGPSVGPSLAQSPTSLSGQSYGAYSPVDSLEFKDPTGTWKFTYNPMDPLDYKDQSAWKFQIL
The target of a further assay is ETV1 (Homo sapiens, UniProt P50549 1-477). As to conditions: protein: recombinant; tags: N-terminal GST; dsDNA, one strand shown. The method, boiled down: as §1
ETV1, sequence (P50549 whole entry): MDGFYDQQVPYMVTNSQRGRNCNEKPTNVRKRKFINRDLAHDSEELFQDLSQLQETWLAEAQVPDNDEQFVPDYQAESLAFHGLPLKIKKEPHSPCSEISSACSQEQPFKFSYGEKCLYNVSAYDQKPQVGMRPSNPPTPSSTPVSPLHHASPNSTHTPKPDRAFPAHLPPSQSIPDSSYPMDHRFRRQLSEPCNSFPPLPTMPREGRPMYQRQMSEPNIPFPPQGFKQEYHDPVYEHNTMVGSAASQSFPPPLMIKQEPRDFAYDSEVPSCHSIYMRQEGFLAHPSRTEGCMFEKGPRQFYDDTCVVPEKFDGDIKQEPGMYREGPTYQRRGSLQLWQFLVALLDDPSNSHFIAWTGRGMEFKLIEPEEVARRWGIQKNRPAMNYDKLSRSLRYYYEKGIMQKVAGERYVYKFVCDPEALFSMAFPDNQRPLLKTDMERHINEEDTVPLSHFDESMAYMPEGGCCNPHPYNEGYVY
The target in another assay is T6, ERF (Homo sapiens, UniProt P50548 1-548).
T6 sequence: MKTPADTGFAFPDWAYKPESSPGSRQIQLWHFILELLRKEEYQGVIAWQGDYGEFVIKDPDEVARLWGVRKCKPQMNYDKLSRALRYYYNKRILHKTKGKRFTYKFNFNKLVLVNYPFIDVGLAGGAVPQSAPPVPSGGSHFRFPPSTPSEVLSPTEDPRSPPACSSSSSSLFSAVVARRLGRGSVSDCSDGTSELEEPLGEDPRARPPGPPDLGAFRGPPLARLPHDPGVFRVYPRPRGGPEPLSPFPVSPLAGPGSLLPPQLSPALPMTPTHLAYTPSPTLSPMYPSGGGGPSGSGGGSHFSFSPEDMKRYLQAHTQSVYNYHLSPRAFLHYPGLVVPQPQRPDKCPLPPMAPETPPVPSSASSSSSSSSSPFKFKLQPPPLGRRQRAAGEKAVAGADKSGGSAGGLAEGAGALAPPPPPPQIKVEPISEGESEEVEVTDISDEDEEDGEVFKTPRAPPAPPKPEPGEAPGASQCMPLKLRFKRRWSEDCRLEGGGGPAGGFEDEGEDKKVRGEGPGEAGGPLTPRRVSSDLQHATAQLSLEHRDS
The note with it: protein: recombinant; tags: N-terminal GST; dsDNA, one strand shown. Put shortly:
as §1

Another assay has as its target T7, ETV3L (Homo sapiens, UniProt Q6ZN32 1-361).
T7 sequence: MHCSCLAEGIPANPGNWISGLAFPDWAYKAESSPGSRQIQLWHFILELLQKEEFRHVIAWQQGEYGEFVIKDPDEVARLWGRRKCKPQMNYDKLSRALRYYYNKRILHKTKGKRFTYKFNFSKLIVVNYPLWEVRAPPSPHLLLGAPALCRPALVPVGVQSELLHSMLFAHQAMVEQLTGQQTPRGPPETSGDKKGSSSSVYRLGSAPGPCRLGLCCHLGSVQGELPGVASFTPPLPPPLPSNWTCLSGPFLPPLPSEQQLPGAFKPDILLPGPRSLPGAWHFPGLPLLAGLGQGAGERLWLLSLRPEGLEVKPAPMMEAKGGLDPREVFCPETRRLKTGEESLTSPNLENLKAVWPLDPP
The note with it: protein: recombinant; tags: N-terminal GST; dsDNA, one strand shown. The method, boiled down: as §1

Another assay deals with T8, ETS2 (Homo sapiens, UniProt P15036 1-469).
T8 sequence: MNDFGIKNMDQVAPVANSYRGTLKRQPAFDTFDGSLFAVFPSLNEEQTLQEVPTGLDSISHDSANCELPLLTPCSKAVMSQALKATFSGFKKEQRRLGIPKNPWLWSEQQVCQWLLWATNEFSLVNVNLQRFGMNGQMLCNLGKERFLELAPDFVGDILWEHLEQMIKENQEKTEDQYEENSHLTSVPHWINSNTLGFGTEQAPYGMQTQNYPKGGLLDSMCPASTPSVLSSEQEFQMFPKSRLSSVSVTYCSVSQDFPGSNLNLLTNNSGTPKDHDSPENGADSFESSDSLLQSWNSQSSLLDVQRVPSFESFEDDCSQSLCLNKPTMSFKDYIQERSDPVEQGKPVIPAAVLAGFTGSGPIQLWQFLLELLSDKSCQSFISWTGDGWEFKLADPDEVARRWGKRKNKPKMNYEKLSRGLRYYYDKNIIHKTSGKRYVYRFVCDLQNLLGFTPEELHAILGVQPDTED
The note with it: protein: recombinant; tags: N-terminal GST; dsDNA, one strand shown. Put shortly:
as §1

The target in the next assay is T9, SPDEF (Homo sapiens, UniProt O95238 1-335).
T9 sequence: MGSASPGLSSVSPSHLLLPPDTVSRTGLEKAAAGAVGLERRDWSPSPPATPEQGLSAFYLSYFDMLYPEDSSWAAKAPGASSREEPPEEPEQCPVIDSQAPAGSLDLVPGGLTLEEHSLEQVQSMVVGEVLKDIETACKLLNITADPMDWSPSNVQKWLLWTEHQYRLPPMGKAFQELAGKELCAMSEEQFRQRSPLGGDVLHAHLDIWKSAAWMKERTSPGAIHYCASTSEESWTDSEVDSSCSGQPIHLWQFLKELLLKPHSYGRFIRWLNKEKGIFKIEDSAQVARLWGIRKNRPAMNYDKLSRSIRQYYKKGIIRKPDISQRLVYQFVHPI
As to conditions: protein: recombinant; tags: N-terminal GST; dsDNA, one strand shown. Put shortly: as §1

In a further assay the target is T10, ETV7 (Homo sapiens, UniProt Q9Y603 1-341).
T10 sequence: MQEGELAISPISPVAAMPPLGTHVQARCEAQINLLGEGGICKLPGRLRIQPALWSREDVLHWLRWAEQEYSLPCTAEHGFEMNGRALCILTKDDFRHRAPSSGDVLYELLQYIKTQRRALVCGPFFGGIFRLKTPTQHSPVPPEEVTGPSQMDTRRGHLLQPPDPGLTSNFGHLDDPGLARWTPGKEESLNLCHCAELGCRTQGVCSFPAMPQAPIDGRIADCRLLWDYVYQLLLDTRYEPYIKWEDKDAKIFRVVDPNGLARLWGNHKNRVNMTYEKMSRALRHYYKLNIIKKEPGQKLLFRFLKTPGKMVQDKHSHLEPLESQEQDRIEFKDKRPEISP
As to conditions: protein: recombinant; tags: N-terminal GST; dsDNA, one strand shown. Put shortly:
as §1

For another assay, the target named is T11, ELF5 (Homo sapiens, UniProt Q9UKW6-2 1-255).
T11 sequence: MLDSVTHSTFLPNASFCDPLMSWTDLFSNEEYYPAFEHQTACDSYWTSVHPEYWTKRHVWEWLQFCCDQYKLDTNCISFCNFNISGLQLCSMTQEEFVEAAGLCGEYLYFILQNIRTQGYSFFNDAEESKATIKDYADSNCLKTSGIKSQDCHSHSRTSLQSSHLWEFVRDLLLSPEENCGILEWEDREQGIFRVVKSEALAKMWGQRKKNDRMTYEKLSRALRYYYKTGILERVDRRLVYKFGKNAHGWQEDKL
As to conditions: protein: recombinant; tags: N-terminal GST; dsDNA, one strand shown. Put shortly: as §1

The target of another assay is T12, ETV3 (Homo sapiens, UniProt P41162-2 1-143).
T12 sequence: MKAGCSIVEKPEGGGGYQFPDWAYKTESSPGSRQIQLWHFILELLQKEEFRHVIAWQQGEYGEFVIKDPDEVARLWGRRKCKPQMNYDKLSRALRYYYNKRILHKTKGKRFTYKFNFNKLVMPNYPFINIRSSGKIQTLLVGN
As to conditions: protein: recombinant; tags: N-terminal GST; dsDNA, one strand shown. Put shortly:
as §1

The next assay has as its target ETV6 (Homo sapiens, UniProt P41212 1-452). The note with it: protein: recombinant; tags: N-terminal GST; dsDNA, one strand shown. The method, boiled down: as §1

ETV5, sequence (P41161 whole entry): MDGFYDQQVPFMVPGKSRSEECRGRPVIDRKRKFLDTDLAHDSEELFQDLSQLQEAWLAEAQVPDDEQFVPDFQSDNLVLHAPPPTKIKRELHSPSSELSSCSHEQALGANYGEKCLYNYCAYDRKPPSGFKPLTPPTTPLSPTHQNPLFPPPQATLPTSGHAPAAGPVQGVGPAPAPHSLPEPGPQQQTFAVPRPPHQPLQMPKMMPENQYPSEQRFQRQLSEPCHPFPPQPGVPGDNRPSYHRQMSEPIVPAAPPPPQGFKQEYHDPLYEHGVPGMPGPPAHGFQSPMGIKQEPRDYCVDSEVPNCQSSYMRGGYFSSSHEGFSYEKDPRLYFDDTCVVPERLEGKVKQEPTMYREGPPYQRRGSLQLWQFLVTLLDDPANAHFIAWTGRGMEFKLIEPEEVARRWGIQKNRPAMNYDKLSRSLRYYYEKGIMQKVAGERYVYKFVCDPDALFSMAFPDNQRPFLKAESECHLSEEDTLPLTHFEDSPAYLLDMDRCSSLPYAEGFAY
HSF1, sequence (Q00613 whole entry): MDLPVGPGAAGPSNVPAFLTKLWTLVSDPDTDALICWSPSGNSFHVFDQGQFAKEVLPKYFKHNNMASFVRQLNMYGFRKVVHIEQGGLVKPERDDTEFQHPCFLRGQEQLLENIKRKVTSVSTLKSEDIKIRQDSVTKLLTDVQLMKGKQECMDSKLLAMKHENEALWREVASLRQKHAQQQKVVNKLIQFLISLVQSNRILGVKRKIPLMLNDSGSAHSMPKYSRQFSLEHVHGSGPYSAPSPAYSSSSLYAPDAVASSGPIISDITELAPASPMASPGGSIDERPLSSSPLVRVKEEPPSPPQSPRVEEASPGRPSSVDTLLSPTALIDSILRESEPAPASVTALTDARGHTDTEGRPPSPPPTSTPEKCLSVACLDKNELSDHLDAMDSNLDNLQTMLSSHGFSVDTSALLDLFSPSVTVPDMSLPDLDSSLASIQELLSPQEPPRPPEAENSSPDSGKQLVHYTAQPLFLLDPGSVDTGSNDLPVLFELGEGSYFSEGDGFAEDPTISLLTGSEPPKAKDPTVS
ETV6, sequence (P41212 whole entry): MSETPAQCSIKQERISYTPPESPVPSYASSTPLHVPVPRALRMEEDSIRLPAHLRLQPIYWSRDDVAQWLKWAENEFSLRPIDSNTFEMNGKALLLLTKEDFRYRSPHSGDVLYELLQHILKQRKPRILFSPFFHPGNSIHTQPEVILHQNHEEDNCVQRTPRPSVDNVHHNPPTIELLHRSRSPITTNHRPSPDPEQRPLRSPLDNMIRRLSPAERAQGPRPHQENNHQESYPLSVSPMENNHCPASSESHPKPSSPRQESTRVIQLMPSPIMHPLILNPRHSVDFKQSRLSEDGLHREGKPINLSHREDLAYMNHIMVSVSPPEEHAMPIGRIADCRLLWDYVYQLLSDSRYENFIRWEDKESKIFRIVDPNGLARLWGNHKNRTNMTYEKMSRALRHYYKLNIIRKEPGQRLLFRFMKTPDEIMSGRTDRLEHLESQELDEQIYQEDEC

As to TAAACG, the binding signal was 1.12 fold enrichment (6-mer frequency, TF over GST control) in the assay with FEV; 1.07 fold enrichment (6-mer frequency, TF over GST control) with ETV5; 1.19 fold enrichment (6-mer frequency, TF over GST control) in the assay with HSF1; 1.05 fold enrichment (6-mer frequency, TF over GST control) with SPIC; 1.13 fold enrichment (6-mer frequency, TF over GST control) in the assay with ELF4; 1.2 fold enrichment (6-mer frequency, TF over GST control) with ELK4. For the same sequence, the binding signal was 1.09 fold enrichment (6-mer frequency, TF over GST control) with ETV2; 1.07 fold enrichment (6-mer frequency, TF over GST control) in the assay with ELF3; 1.44 fold enrichment (6-mer frequency, TF over GST control) in the assay with CRX; 1.13 fold enrichment (6-mer frequency, TF over GST control) in the assay with ETV1; 1.11 fold enrichment (6-mer frequency, TF over GST control) with ERF; 1.07 fold enrichment (6-mer frequency, TF over GST control) with ETV3L. Also, the binding signal with ETS2 was 1.16 fold enrichment (6-mer frequency, TF over GST control); with SPDEF it was 1.11 fold enrichment (6-mer frequency, TF over GST control); in the assay with ETV7 it was 1.1 fold enrichment (6-mer frequency, TF over GST control); with ELF5, 1.1 fold enrichment (6-mer frequency, TF over GST control); in the assay with ETV3, 1.15 fold enrichment (6-mer frequency, TF over GST control); in the assay with ETV6, 1.14 fold enrichment (6-mer frequency, TF over GST control).
